# A selection: hits, their analogues and other compounds. The true share with any hit is near 7.5%.
# FLuc counter – firefly luciferase modulation, counter-screen for miR-21 project. P08659. purified FLuc, Km substrates, luminescence inhibition. Potency, µM (series often up to 57.5 µM), inactives show top-dose activity change, negative = inhibition, actives largely listed as inhibitors. hit rate 6.9% among 360,000. AID 588342;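 further: plate controls were vehicle for no effect and reference inhibitor for full effect; nearly all actives have a fitted effect of over 55% in size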
# Target sequence (P08659 whole entry, looked up): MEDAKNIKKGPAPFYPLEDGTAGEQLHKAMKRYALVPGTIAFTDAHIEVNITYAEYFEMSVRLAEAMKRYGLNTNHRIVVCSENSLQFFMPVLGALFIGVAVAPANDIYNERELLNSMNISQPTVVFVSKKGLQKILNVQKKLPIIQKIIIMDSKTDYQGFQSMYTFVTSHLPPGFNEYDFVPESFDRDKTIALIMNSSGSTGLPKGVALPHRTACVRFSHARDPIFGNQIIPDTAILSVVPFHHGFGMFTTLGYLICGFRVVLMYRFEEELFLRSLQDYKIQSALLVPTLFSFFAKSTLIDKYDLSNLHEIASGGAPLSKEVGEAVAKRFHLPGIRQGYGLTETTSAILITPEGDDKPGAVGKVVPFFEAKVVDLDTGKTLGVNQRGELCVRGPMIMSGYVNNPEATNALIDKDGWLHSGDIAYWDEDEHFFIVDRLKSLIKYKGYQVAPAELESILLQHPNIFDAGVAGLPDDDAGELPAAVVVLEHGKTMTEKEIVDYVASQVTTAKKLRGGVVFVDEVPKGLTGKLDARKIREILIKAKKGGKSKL
#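 Purified P. pyralis luciferase (10nM final) with 10uM D-luciferin and 10uM ATP (Km levels) in 50mM Tris acetate pH 7.5, 10mM Mg acetate, 0.01% Tween-20, 0.05% BSA; qHTS 6-point titration, ~60 µM downward; luminescence read.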
# KinaseGlo FLuc – blocks Kinase-Glo luciferase, a counter-screen artifact; hit rate 0.28% among 200,000; Potency, µM (doses to about 38.3 µM), for the others: top-dose activity change, negative = inhibition, actives largely listed as inhibitors; Kinase-Glo luciferase, ATP luminescence, 8 min; Q27757; further: on the % scale 0 is the no-effect control and ±100 the full control effect; nearly all actives have a fitted effect of over 60% in size
#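 Compound is pinned into ATP-containing buffer (10 uM ATP, imidazole pH 7.2, 7 mM MgCl2). Kinase-Glo luciferase reagent is then added. Light output is recorded following an 8-min room-temperature incubation.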
# ELG1 genotoxic – inducers of genotoxicity in HEK293T ELG1-luciferase cells. HEK293T ELG1-luciferase reporter, luminescence, 16 h. Potency, µM (series often up to 46 µM), for inactives: at the highest dose activity change, positive = activation, actives largely listed as activators. hit rate 1.3% among 330,000; further: % of control where 0% means no effect; nearly all actives have a fitted effect of over 60% in size
#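 After overnight (16 hr) compound treatment at 37 °C, ELG1-luciferase HEK293T cells were lysed with ONE-Glo; luminescence quantified 30 min later at room temperature.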
# NPC1 promoter act – activators of NPC1 promoter; Potency, µM (series often up to 9.22 µM), without a hit: at the highest dose activation, hits mostly activators; Huh7 NPC1 promoter luciferase reporter, 24 h; hit rate 2.4% among 320,000; further: % of control where 0% means no effect; nearly all actives have a fitted effect of over 60% in size
#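 Quantitative HTS used a cell-based reporter: Huh7 cells stably bearing the NPC1 promoter upstream of luciferase were treated with compounds for 24 h, and promoter activation was read as luminescence.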
# SMN2 splice up – increases expression of the SMN2 splice variant; Potency, µM (highest dose often 46.1 µM), inactives show at the highest dose activity change, positive = activation, actives largely listed as activators; hit rate 2.8% among 210,000; HEK293 SMN2-luciferase splicing reporter, luminescence, 30-36 h; AID 1458; further: % of control where 0% means no effect; nearly all actives have a fitted effect of over 55% in size
#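 HEK293 cells carry an SMN2 […]–luciferase reporter in which exon 7 inclusion puts luciferase in frame. Cells were plated 10-12 h before compound addition, then incubated 30-36 h at 37C. ONE-Glo luminescence was read; sodium butyrate at 4.5 mM final served as control.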
# Rab9 prom act – Rab9 promoter activation. Potency, µM (series often up to 9.22 µM), for inactives: at the highest dose activation, negative = inhibition, usual class: activators. AID 485297. Huh7 Rab9 promoter-luciferase reporter, luminescence, 24 h. hit rate 2.8% among 320,000; further: % of control where 0% means no effect; nearly all actives have a fitted effect of over 60% in size
#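 Huh7 cells stably carrying Rab9 promoter–luciferase reporter, plated 1500 cells/well, compound added after 2 h and incubated 24 h at 37 °C; luciferase luminescence then read after 10 min with detection reagent.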
# Numbers without * were called inactive; u = inconclusive; x = not tested or not shown. The call rests on the fitted dose curve; in most records, active means well fitted curve in the direction sought with a large enough effect; inconclusive means small, poorly fitted or top-dose-only effect, or another doubt; inactive means no such curve, though single readings can be large; an effect the other way counts as inactive or inconclusive. Potency means the concentration at half of the fitted maximal effect.
SMILES,FLuc counter,KinaseGlo FLuc,ELG1 genotoxic,NPC1 promoter act,SMN2 splice up,Rab9 prom act
COc1ccc2nc(N=Nc3ccc(N(C)C)cc3)sc2c1,0.0675µM*,11.2µM*,u,0.316µM*,-5.1%,0.708µM*
CCOC(=O)C1CCN(C(=O)c2cc3c(ccc4ccccc43)o2)CC1,12µM*,x,9.2µM*,2.51µM*,x,0.447µM*
CCN(CC)S(=O)(=O)c1ccc2c(c1)N(CC(=O)Nc1cccc(C#N)c1)C(=O)CO2,6.3%,x,x,x,13.5%,x
CCOCC(=O)Nc1nc2ccc(OCC)cc2s1,8.49µM*,-21.4%,8.2µM*,2.51µM*,11.2µM*,1.26µM*
Cc1ccc(NC(=O)c2cc(-c3ccc(C)o3)nc3ccccc23)cc1,u,-1.1%,5.0%,0.7%,10.4%,8.7%
CSc1ccc(CNc2ccc(C)c(C)c2)cc1,15.1µM*,1.8%,u,u,8.3%,u
CC(=O)Nc1cccc(-c2csc(Nc3ccc(Cl)cn3)n2)c1,2.39µM*,2.6%,u,2µM*,11.2µM*,3.16µM*
CC(C)(C)C(=O)OCc1nc(-c2ccc(F)cc2)cs1,1.35µM*,x,17.9%,u,x,2.51µM*
COc1ccc(C(=O)COC(=O)c2cccnc2Cl)c(OC)c1,10.7µM*,-4.7%,20.6µM*,21.4%,-0.5%,2.24µM*
O=C(CN1c2cccc3cccc(c23)S1(=O)=O)Nc1ccc(F)c(F)c1F,x,x,-5.0%,x,x,x
O=C(c1cc(-c2ccc3c(c2)OCO3)on1)N1CCN(c2ccccc2)CC1,3.79µM*,-21.2%,u,2.82µM*,-27.2%,u
CCOc1ccc(NC(=O)c2cc(S(=O)(=O)N3CCOCC3)cn2C)cc1,-11.8%,x,-1.8%,-3.8%,x,-0.4%
COc1cccc(OCc2cc(C(=O)NCc3cnc4ccccn34)no2)c1,4.5%,x,-7.6%,-7.9%,x,-15.2%
Cc1ccc(NC(=O)CCCSc2nc3ccccc3[nH]2)cc1,u,-1.2%,-0.3%,-1.3%,-20.0%,1.3%
Cc1cc2nc(C)c(Cl)c(=O)n2[nH]1,-17.9%,-0.9%,4.5%,6.9%,20.4%,-2.3%
CCOc1ccc(N2CC(c3nc4ccccc4n3CCCOc3ccc(OC)cc3)CC2=O)cc1 (stereo not given),23.9µM*,x,x,x,7.3%,x
O=C(Nc1ccc(OC(F)(F)F)cc1)Nc1cccnc1,7.57µM*,x,6.3%,u,x,u
O=C(CSc1ccccc1)N1CCN(c2ccccc2)CC1,u,0.8%,7.5%,17.2%,u,20.1%
Cc1ccc(Sc2ncccc2C(=O)N(C)Cc2cccs2)c(C)c1,-2.3%,x,-0.9%,-1.7%,x,3.4%
CCCCNC(=O)c1ccc2c(c1)ncn2C1CCCC1,16.9µM*,-1.7%,u,-0.2%,3.6%,4.3%
COc1ccccc1NC(=O)/C(C#N)=C/c1ccc(OCCN2CCOCC2)c(OC)c1,0.0%,x,8.2%,19.9%,x,u
CCCCC(CC)CNC(=O)c1ccc2c(=O)n(CCOC)c(=O)[nH]c2c1 (stereo not given),-4.9%,x,x,x,3.98µM*,x
COc1ccccc1/C=C\C(=O)NCC(=O)N/N=C/c1cccc(OC)c1O,-4.0%,x,u,-24.4%,x,-8.5%
Cc1cc2nc(SC(C)C(=O)O)[nH]c2cc1C (stereo not given),21.3µM*,1.8%,-0.5%,-1.1%,-3.4%,0.3%
CCOc1ccc(C(=O)Nc2cccc(-c3ccc(N4CCOCC4)nn3)c2)cc1OCC,1.2µM*,x,3.0%,u,x,3.98µM*
SMILES,FLuc counter,KinaseGlo FLuc,ELG1 genotoxic,NPC1 promoter act,SMN2 splice up,Rab9 prom act
CCOC(=O)Cc1csc(NC(=O)c2csc(C)c2)n1,u,-1.3%,u,11.3%,-8.4%,-0.1%
CCC(=O)NC(=S)Nc1ccc(S(=O)(=O)NC2CCCCC2)cc1,2.6%,x,-8.8%,-0.4%,x,-10.1%
COc1ccccc1CCNC(=O)CSc1nc(=O)[nH]c2c1CCC2,3.4%,x,-5.5%,-0.7%,x,3.0%
Cc1ccsc1C1NC(=O)c2c(sc3c2CCCC3)N1 (stereo not given),16.9µM*,-8.2%,u,u,15.8µM*,u
COc1ccccc1N1CCN(S(=O)(=O)c2cn(C)nc2C)CC1,-1.2%,x,6.3%,0.3%,x,-5.5%
COc1ccccc1-c1cc(C(=O)NCCc2ccccc2)no1,9.53µM*,-5.0%,13µM*,u,25.1µM*,3.55µM*
Cc1ccc(-c2cc(C(=O)N3CCCc4ccccc43)no2)cc1,4.26µM*,0.9%,u,u,u,3.16µM*
CCn1nc(NS(=O)(=O)c2ccc(NC(C)=O)cc2)c2cc3ccccc3nc21,-21.9%,x,-0.4%,1.3%,x,-4.2%
CCN1CN(Cc2ccco2)CNC1=S,-0.2%,-5.5%,3.0%,0.0%,3.2%,1.6%
Cc1cc(C(=O)Nc2ccc3[nH]ccc3c2)no1,10.7µM*,x,u,2.24µM*,x,2.82µM*
COc1ccc(-c2cc(C(=O)N3CCN(c4ccccc4OC)CC3)no2)cc1,u,x,0.0%,-0.3%,x,-10.2%
Cc1ccc2nc(NC(=S)NC(=O)c3ccc(OC(C)C)cc3)sc2c1,u,3.0%,-0.8%,-17.7%,-2.3%,0.4%
COc1cccc(NC(=O)c2oc3ccccc3c2NC(=O)c2ccc(OC(C)C)cc2)c1,2.69µM*,x,x,x,9.6%,x
Clc1ccccc1OCCn1nnc2ccccc21,u,x,u,3.16µM*,x,u
Oc1c(C(Nc2nc3ccccc3s2)c2ccco2)ccc2cccnc12 (stereo not given),15.1µM*,12.7%,18.4µM*,-1.5%,-99.1%,4.4%
